According to PubChem BioAssay (Tox21):
Several values for one entry are separate records, joined by “and”; a condition that tells them apart may be missing. Identical values can stand only once. Records with an inconclusive call do not appear. Where a structure was tested more than once in an assay, its records may differ in their call. Activity calls are given as the source filed them. Unless noted, the call rests on the fitted dose curve.

Tests used:
[1] = Nuclear factor erythroid 2-related factor 2/antioxidant responsive element (Nrf2/ARE) small molecule agonists: qHTS cell viability counter screen in human keratinocytes (AID 1919968; active means well fitted curve in the direction sought with a large enough effect in the repeat runs; an effect the other way counts as inactive or inconclusive; further: nearly all actives have a fitted effect of over 55% in size; further: potency means the concentration at half of the fitted maximal effect)
Summary of the method: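 KeratinoSens cells (HaCaT keratinocytes stably carrying an ARE-luciferase reporter) were seeded at 1,500 cells/well and rested 5 h at 37 C/5% CO2. They were then exposed to compounds in DMSO for 23 h. Viability was read by CellTiter-Fluor fluorescence after 1 h.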

[2] = Nuclear factor erythroid 2-related factor 2/antioxidant responsive element (Nrf2/ARE) small molecule agonists: luciferase reporter gene qHTS assay in human keratinocytes (AID 1919969); further: nearly all actives have a fitted effect of over 35% in size; further: potency means the concentration at half of the fitted maximal effect
[3] = target: Gonadotropin-releasing hormone receptor (Homo sapiens) (UniProt P30968); assay: Human gonadotropin-releasing hormone receptor (GnRHR) small molecule agonists, calcium flux assay in GnRHR-HEK293 cells (AID 1920063); further: nearly all actives have a fitted effect of over 35% in size; further: potency means the concentration at half of the fitted maximal effect
Sequence of Gonadotropin-releasing hormone receptor (Homo sapiens) (P30968 whole entry, looked up): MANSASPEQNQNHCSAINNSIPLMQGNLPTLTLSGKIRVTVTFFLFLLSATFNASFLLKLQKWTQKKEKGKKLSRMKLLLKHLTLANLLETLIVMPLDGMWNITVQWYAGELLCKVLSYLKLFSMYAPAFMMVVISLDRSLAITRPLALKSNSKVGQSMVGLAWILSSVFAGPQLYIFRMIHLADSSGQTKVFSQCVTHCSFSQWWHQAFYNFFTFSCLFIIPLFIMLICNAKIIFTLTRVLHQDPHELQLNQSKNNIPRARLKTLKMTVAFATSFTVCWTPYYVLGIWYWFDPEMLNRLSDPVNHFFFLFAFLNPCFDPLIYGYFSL
Summary of the method: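 HEK293 cells stably expressing human GnRHR were plated 18 h at 37 °C, loaded with calcium dye 1 h at 37 °C, then given compound in agonist mode; fluorescence (Ex/Em 480/540) read kinetically for 3 min at 1 s intervals.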

[4] = target: KiSS-1 receptor (Homo sapiens) (UniProt Q969F8); assay: Human kisspeptin (KISS1R) small molecule agonists, calcium flux assay in KISS1R-HEK293 cells (AID 1920064; active means well fitted curve in the direction sought with a large enough effect in the repeat runs; an effect the other way counts as inactive or inconclusive; further: potency means the concentration at half of the fitted maximal effect)
Sequence of KiSS-1 receptor (Homo sapiens) (Q969F8 whole entry, looked up): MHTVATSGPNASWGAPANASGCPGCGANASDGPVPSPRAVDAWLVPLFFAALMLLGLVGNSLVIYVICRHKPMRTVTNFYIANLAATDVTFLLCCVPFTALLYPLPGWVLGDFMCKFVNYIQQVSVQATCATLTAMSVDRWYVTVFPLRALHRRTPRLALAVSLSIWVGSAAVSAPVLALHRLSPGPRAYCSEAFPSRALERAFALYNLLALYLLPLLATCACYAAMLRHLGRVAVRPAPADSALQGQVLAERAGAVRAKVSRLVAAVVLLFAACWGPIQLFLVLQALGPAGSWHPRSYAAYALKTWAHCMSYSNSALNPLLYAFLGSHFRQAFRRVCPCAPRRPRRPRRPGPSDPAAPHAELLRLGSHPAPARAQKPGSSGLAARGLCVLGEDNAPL
Summary of the method: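 HEK293 cells stably expressing human KISS1R were plated 18 h at 37 °C, loaded with calcium dye for 1 h at 37 °C, then given compound by pin tool. Fluorescence (Ex/Em 480/540) was read kinetically for 3 min.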

[5] = G protein-coupled receptor (GPCR) small molecule agonists, calcium flux assay: HEK293 wild type cell line counter screen (AID 1920065); further: potency means the concentration at half of the fitted maximal effect
Summary of the method: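 Cells were plated and cultured 18 h at 37 C/5% CO2, then loaded with calcium dye for 1 h at 37 C. Compounds in DMSO were pin-transferred in agonist mode, and fluorescence (Ex/Em 480/540) was read kinetically for 3 min at 1 s intervals.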

[6] = p53 small molecule agonists, cell-based qHTS assay with human liver microsomes (AID 1963577);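 further: p53 response element beta-lactamase reporter cells with liver microsomes plus NADPH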
Summary of the method: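 16 h, 37 C exposure of p53RE-bla cells to compounds with human liver microsomes and NADPH (0.5 mg/mL final each); detection via LiveBLAzer mixture, 2 h dark at room temperature.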

[7] = p53 small molecule agonists, cell-based qHTS assay with rat liver microsomes (AID 1963578)
Summary of the method: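 With rat liver microsomes and NADPH present (0.5 mg/mL final each), p53RE-bla cells are treated with compound for 16 h at 37 C. LiveBLAzer detection mixture is then applied for 2 h at room temperature in the dark.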

[8] = p53 small molecule agonists, cell-based qHTS assay with human liver microsomes: qHTS cell viability counter screen (AID 1963579); further: nearly all actives have a fitted effect of over 45% in size; further: potency means the concentration at half of the fitted maximal effect
Summary of the method: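 In this multiplexed counter screen, the reporter plates were subsequently treated with CellTiter-Glo so that cell viability, reflected by luminescence, could be recorded for p53RE-bla cells dosed 16 h with compounds under microsomal activation (HLM and NADPH).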

[9] = p53 small molecule agonists, cell-based qHTS assay with rat liver microsomes: qHTS cell viability counter screen (AID 1963580); further: nearly all actives have a fitted effect of over 45% in size; further: potency means the concentration at half of the fitted maximal effect
Summary of the method: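 Intracellular ATP, by CellTiter-Glo luminescence, defines viability. HCT-116 p53RE-bla cells, 4,000 per well, were compound-treated in the presence of rat liver microsomes and NADPH for 16 h at 37 C.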

[10] = p53 small molecule agonists, cell-based qHTS assay: qHTS cell viability counter screen (AID 1963581); further: nearly all actives have a fitted effect of over 45% in size; further: potency means the concentration at half of the fitted maximal effect
Summary of the method: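 p53RE-bla HCT-116 cells were exposed to compounds for 16 h at 37 C; after the beta-lactamase FRET read in the same wells, CellTiter-Glo was added and luminescence (intracellular ATP) read after 30 min at room temperature.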

[11] = target: 5-hydroxytryptamine receptor 2A (Homo sapiens) (UniProt P28223); assay: 5-hydroxytryptamine receptor 2A (HTR2A) small molecule agonists, cell-based qHTS assay (AID 1963587); further: nearly all actives have a fitted effect of over 30% in size; further: potency means the concentration at half of the fitted maximal effect
Sequence of 5-hydroxytryptamine receptor 2A (Homo sapiens) (P28223 whole entry, looked up): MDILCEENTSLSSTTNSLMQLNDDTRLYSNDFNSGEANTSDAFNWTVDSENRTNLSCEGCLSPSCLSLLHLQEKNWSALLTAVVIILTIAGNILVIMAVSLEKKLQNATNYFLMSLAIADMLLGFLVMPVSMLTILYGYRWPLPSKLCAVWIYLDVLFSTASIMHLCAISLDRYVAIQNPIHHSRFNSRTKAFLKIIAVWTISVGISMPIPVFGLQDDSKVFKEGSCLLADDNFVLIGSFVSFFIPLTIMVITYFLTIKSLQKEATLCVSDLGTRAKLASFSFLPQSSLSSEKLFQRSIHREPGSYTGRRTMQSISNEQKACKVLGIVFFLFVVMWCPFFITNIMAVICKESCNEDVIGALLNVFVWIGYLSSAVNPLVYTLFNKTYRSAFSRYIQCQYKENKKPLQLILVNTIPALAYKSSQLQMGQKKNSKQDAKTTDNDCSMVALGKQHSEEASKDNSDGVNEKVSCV
Summary of the method: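 Kinetic calcium-flux fluorescence (2 min, 1 sec intervals) after compound addition in agonist mode. HTR2A-CHO cells were cultured 18 h, then dye-loaded 1 h at 37 C.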

[12] = target: Muscarinic acetylcholine receptor M1 (Homo sapiens) (UniProt P11229); assay: Cholinergic receptor muscarinic 1 (CHRM1) small molecule antagonists, cell-based qHTS assay (AID 1963588); further: nearly all actives have a fitted effect of over 40% in size
Sequence of Muscarinic acetylcholine receptor M1 (Homo sapiens) (P11229 whole entry, looked up): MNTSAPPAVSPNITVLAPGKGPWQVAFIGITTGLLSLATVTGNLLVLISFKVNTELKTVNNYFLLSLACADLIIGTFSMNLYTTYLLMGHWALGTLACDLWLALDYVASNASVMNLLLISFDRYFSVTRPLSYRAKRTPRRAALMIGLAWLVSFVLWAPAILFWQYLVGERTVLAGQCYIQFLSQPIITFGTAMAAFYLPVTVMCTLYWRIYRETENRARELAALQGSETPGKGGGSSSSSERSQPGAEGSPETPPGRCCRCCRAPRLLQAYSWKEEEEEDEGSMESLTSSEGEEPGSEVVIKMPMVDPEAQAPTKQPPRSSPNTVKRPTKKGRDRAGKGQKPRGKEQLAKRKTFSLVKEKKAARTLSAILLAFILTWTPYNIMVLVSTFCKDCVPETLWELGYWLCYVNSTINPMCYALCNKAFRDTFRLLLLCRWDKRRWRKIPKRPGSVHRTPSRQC
Summary of the method: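 CHRM1-CHO calcium-flux assay, antagonist mode. Cells were seeded 18 h, dye-loaded 1 h at 37 C and given compound for 5 min at RT, then acetylcholine was added at 50nM. FDSS fluorescence was read 3 min; 15 concentrations, three runs.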

[13] = target: Muscarinic acetylcholine receptor M1 (Homo sapiens) (UniProt P11229); assay: Cholinergic receptor muscarinic 1 (CHRM1) small molecule agonists, cell-based qHTS assay (AID 1963589); further: nearly all actives have a fitted effect of over 35% in size; further: potency means the concentration at half of the fitted maximal effect
Summary of the method: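 CHO cells stably expressing human CHRM1, seeded 18 h at 37 C/5% CO2, dye-loaded 1 h at 37 C, then given compound in agonist mode; intracellular calcium fluorescence read kinetically at 1 s intervals. Fifteen concentrations, three independent runs.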

[14] = target: Beta-2 adrenergic receptor (Homo sapiens) (UniProt P07550); assay: Adrenergic beta2 receptor (ADRB2) small molecule antagonists, cell-based qHTS assay (AID 1963592); further: series mostly up to about 92 µM; nearly all actives have a fitted effect of over 50% in size
Sequence of Beta-2 adrenergic receptor (Homo sapiens) (P07550 whole entry, looked up): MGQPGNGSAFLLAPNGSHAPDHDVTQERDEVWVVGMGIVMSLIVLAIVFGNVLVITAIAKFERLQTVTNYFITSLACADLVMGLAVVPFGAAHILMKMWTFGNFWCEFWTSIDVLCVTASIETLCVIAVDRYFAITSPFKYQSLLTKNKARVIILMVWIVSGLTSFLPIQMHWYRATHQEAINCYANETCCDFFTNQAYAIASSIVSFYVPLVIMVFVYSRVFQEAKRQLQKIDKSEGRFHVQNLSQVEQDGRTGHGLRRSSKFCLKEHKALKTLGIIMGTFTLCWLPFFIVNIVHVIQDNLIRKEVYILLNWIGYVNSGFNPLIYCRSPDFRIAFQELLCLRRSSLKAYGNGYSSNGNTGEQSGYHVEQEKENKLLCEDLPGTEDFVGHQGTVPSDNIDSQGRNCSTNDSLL
Summary of the method: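 Cells (CHO, stable ADRB2 overexpression) incubated 18-20hr at 37C; compounds added from DMSO; agonist mix (1nM isoproterenol, 100uM IBMX, 25uM Ro-20-1724) added; 0.5hr RT; d2-cAMP and anti-cAMP-cryptate added; 1hr RT; 665/615 nm read.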

[15] = target: Beta-2 adrenergic receptor (Homo sapiens) (UniProt P07550); assay: Adrenergic beta2 receptor (ADRB2) small molecule agonists, cell-based qHTS assay (AID 1963593);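 further: CHO cells stably overexpressing human ADRB2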
Summary of the method: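 CHO cells stably over-expressing ADRB2 were plated overnight at 37C, then dosed with compounds plus a stimulation mix containing 100uM IBMX and 25uM Ro-20-1724 for 0.5hr at room temperature. cAMP was measured by HTRF competition, 1hr.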

[16] = target: D(2) dopamine receptor (Homo sapiens) (UniProt P14416); assay: Dopamine D2 receptor (DRD2) small molecule antagonists, cell-based qHTS assay (AID 1963595; active means well fitted inhibition curve with a large enough effect in the signal ratio in the repeat runs, with a control signal flat; the % refers to the signal ratio; further: potency means the concentration at half of the fitted maximal effect)
Sequence of D(2) dopamine receptor (Homo sapiens) (P14416 whole entry, looked up): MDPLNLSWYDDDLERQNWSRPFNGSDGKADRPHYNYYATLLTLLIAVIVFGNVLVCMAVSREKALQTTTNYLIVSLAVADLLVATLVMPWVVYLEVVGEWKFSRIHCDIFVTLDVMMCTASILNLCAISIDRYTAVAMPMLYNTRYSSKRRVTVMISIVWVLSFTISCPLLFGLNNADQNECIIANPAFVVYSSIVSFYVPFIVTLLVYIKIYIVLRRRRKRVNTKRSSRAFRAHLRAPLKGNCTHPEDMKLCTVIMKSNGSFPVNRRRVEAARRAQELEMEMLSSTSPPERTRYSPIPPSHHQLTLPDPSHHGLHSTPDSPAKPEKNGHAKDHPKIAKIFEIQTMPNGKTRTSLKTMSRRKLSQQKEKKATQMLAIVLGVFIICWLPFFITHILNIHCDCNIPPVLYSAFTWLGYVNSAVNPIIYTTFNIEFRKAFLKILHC
Summary of the method: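 HEK293 cells stably expressing DRD2 were preincubated with 0.1 mM Ro20-1724, then with compound for 10 min at room temperature. Cells were stimulated with 200 nM NKH477 plus 12 nM quinpirole for 30 min, and cAMP was read by HTRF.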

[17] = target: 5-hydroxytryptamine receptor 2A (Homo sapiens) (UniProt P28223); assay: 5-hydroxytryptamine receptor 2A (HTR2A) small molecule antagonists, cell-based qHTS assay (AID 1963586); further: nearly all actives have a fitted effect of over 45% in size
Summary of the method: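 Antagonist-mode intracellular calcium assay: DOI (4 nM) added after 5 min compound pre-incubation at room temperature to dye-loaded HTR2A-CHO cells. Fluorescence followed for 3 min, sampled every second.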

[18] = cAMP Responsive Elements (CRE) small molecule agonists, cell-based qHTS assay (AID 1963590)
Summary of the method: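 CRE-bla HEK 293T cells in DMEM with 10% dialyzed FBS, NEAA, pyruvate and 25 mM HEPES were plated 18 h at 37 C/5% CO2, then exposed to compounds in DMSO for 3 h before LiveBLAzer B/G FRET substrate addition.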

[19] = cAMP Responsive Elements (CRE) small molecule antagonists, cell-based qHTS assay (AID 1963591; active means well fitted inhibition curve with a large enough effect in the signal ratio in the repeat runs, not every such curve was filed as active; the % refers to the signal ratio)
Summary of the method: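 CRE-bla HEK293T cells were plated 18 h at 37 °C/5% CO2, pinned with compound in DMSO, then stimulated with NKH477 at 0.25 uM final for 3 h. LiveBLAzer B/G FRET substrate was added and plates incubated 2 h at room temperature.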

[20] = target: D(2) dopamine receptor (Homo sapiens) (UniProt P14416); assay: Dopamine D2 receptor (DRD2) small molecule agonists, cell-based qHTS assay (AID 1963594); further: nearly all actives have a fitted effect of over 35% in size
Summary of the method: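 cAMP accumulation in DRD2-HEK293 cells measured by HTRF after 1 h detection; compounds added 10 min before NKH477 (200nM […]) forskolin-analogue stimulation, 30 min at room temperature, with Ro20-1724 present at 0.1 mM final.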

Measured: Potency

CCCCCCCCC/C=C/CC1CC(=O)OC1=O (centres undefined)
not listed: [17] | [18] | [19] | [20]
inactive: all other assays above

O=C(O)CC(C(=O)O)C(CC(=O)O)C(=O)O (centres undefined)
not listed: [12] | [14] | [15]
inactive: all other assays above

Nc1ccc(Cl)cc1Cl
not listed: [17]
inactive: all other assays above

NNCCc1ccccc1
active: [2] 3.87 µM and 8.41 µM
not listed: [10] | [11] | [12] | [13] | [17]
inactive: all other assays above

O=C(O)c1ccccc1Nc1cccc(C(F)(F)F)c1
13.7 µM (active) and inactive: [2]
40.8 µM (active) and inactive: [8]
not listed: [13] | [18]
inactive: all other assays above

Cc1ccc2ncccc2c1
not listed: [10]
inactive: all other assays above

CCOCC(=O)O
not listed: [10]
inactive: all other assays above

C[C@]12CC[C@@H]3c4ccc(O)cc4CC[C@H]3[C@@H]1CC[C@H]2O
not listed: [11] | [12] | [13] | [17] | [20]
inactive: all other assays above

CCCOC(=O)c1ccccc1
not listed: [10] | [15] | [17]
inactive: all other assays above

CCCc1c(OCCCCc2nn[nH]n2)ccc(C(C)=O)c1O
not listed: [15] | [18] | [19]
inactive: all other assays above

CCCCC/C=C\C/C=C\CCCCCCCC(=O)O
active: [2] 60.1 µM and 68.6 µM
not listed: [18] | [19]
inactive: all other assays above

CC1(C)NC(=O)NC1=O
not listed: [16] | [17] | [18]
inactive: all other assays above

CC(=O)OC/C=C(C)/C=C/C=C(C)/C=C/C1=C(C)CCCC1(C)C
active: [2] 66.9 µM and 54.5 µM and 29.8 µM
not listed: [11] | [17] | [20]
inactive: all other assays above

CCN=c1cc2oc3cc(NCC)c(C)cc3c(-c3ccccc3C(=O)OCC)c-2cc1C
active: [3] 12.3 µM and 7.76 µM | [4] 17.3 µM and 21.9 µM | [5] 38.8 µM and 30.9 µM | [8] 40.6 µM and 40.8 µM | [9] 20.4 µM and 40.8 µM | [10] 45.6 µM | [11] 5.47 µM and 19.5 µM | [13] 19.4 µM and 19.5 µM | [16] 34.4 µM
inactive: [1] | [6] | [7] | [17] | [12]
inactive and 27.3 µM (active): [2]

CC1=CC(=O)CC(C)(C)C1
16.7 µM (active) and inactive: [9]
2.5 µM (active) and inactive: [1]
not listed: [13]
inactive: all other assays above

Nc1ccn([C@H]2CC[C@@H](CO)O2)c(=O)n1
not listed: [11]
inactive: all other assays above

NC(=O)c1ncn([C@@H]2O[C@H](CO)[C@@H](O)[C@H]2O)n1
not listed: [11] | [12] | [13] | [17]
inactive: all other assays above

CC1=C(/C=C/C(C)=C/C=C/C(C)=C/CO)C(C)(C)CCC1
active: [2] 69.4 µM and 72.3 µM
not listed: [18] | [19]
inactive: all other assays above

CC(C)CC(=O)CC(C)CC(C)C (centres undefined)
not listed: [10] | [15]
inactive: all other assays above

c1ccc2c(c1)[nH]c1ccccc12
not listed: [10] | [15]
inactive: all other assays above

NCCS(=O)(=O)O
not listed: [11]
inactive: all other assays above

C=CC(=O)OCCOCCOCCOCCOC(=O)C=C
active: [1] 61.4 µM and 48.1 µM | [2] 24.5 µM and 27.1 µM
not listed: [10] | [12] | [15] | [18] | [19]
inactive: all other assays above

CCCCCCCCCCCCc1ccccc1O
active: [1] 21.4 µM and 24.3 µM | [8] 18 µM and 20.4 µM | [10] 14.3 µM and 18.2 µM
not listed: [11] | [15] | [18] | [19]
inactive: all other assays above

COc1ccc2c(c1)c(CC(=O)O)c(C)n2C(=O)c1ccc(Cl)cc1
not listed: [11] | [12] | [13] | [15] | [17] | [18] | [19]
inactive: all other assays above

O=C(c1ccc(O)cc1)c1ccc(O)cc1O
not listed: [15] | [17] | [18]
inactive: all other assays above

Cc1ccc(S(=O)(=O)NCl)cc1
not listed: [10] | [12]
inactive: all other assays above

N[C@@H](Cc1cc(I)c(Oc2ccc(O)c(I)c2)c(I)c1)C(=O)O
not listed: [11] | [12] | [13] | [15] | [17] | [18] | [19]
inactive: all other assays above

CC1=C(/C=C/C(C)=C/C=C/C(C)=C/C(=O)Nc2ccc(O)cc2)C(C)(C)CCC1
active: [1] 49.8 µM and 13.3 µM | [2] 2.22 µM and 2.11 µM
41.8 µM (active) and inactive: [8]
not listed: [10] | [19]
inactive: all other assays above

COC(C)COC(C)COC(C)CO (centres undefined)
not listed: [10] | [13]
inactive: all other assays above

Cc1cc(=O)n(-c2ccccc2)n1C
not listed: [11] | [12] | [13] | [17] | [18]
inactive: all other assays above
